Activity calls are given as the source filed them. The calls were made as follows: active = hit-call score of the fitted dose curve at least 0.9, where 1 is the maximum; inactive = score below 0.9.
Key:
[1] = ATG_CRE_CIS: Attagene CIS-FACTORIAL HepG2 Assay for human cAMP Responsive Element (CRE) binding protein 3 (AID 2282926); details: HepG2 CRE cis-reporter, Attagene multiplexed mRNA; actives raise or lower the signal
Method in brief: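 Endogenous transcription factor activity read via CRE-regulated reporter transcripts in transfected HepG2 cells. After 24 h exposure, RNA was reverse-transcribed, amplified, fluorescently labelled and sized by capillary electrophoresis; gain or loss fitted against DMSO.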

[2] = target: CCAAT/enhancer-binding protein beta (Homo sapiens) (UniProt P17676); test: ATG_C_EBP_CIS: Attagene CIS-FACTORIAL HepG2 Assay for human CCAAT/Enhancer Binding Protein (C/EBP) beta (AID 2282927); details: HepG2 Attagene cis-factorial transcription factor reporter; actives raise or lower the signal
CCAAT/enhancer-binding protein beta (Homo sapiens), sequence (P17676 whole entry, looked up): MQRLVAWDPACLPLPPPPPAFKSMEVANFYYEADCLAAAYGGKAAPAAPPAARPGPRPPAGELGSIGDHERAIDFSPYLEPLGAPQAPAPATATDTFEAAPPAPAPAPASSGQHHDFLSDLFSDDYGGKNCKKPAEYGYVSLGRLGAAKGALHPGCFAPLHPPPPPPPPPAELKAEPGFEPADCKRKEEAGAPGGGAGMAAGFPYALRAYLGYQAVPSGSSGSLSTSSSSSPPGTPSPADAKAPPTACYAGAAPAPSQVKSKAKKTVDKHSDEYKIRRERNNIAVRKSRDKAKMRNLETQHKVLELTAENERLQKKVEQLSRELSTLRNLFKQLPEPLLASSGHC
Method in brief: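 HepG2, transient MRTU transfection, 24 h treatment. RT-PCR plus CE fluorescence; DMSO negative control, bidirectional fit.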

[3] = ATG_CMV_CIS: Attagene CIS-FACTORIAL HepG2 Assay for human CMV (Internal Marker) (AID 2282928); details: HepG2 CMV promoter reporter, transcription factor profiling; actives raise or lower the signal;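 also: endpoint acts as a background internal control marker rather than a target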
Method in brief: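 24 h chemical treatment, HepG2 with transient multi-reporter transfection; RNA → oligo(dT) RT → PCR → 6-FAM extension → HpaI digest → CE fluorescence. Bidirectional fit, DMSO negative control.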

[4] = ATG_DR4_LXR_CIS: Attagene CIS-FACTORIAL HepG2 Assay for human Liver X Receptor (LXR), DR4 submotif (AID 2282929); details: HepG2 Attagene DR4 cis-reporter, mRNA transcription; actives raise or lower the signal
Method in brief: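 HepG2 cells were transiently transfected with multiple cis-regulated reporter units and dosed for 24 hours. The DR4 reporter mRNA was quantified by RT-PCR, 6-FAM labelling and capillary electrophoresis. Bidirectional fits used DMSO as baseline.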

[5] = target: Aryl hydrocarbon receptor (Homo sapiens) (UniProt P35869); test: ATG_Ahr_CIS: Attagene CIS-FACTORIAL HepG2 Assay for human Aryl Hydrocarbon Receptor (Ahr) (AID 2282930); details: HepG2 AhR cis-factorial reporter transcription; actives raise or lower the signal
Aryl hydrocarbon receptor (Homo sapiens), sequence (P35869 whole entry, looked up): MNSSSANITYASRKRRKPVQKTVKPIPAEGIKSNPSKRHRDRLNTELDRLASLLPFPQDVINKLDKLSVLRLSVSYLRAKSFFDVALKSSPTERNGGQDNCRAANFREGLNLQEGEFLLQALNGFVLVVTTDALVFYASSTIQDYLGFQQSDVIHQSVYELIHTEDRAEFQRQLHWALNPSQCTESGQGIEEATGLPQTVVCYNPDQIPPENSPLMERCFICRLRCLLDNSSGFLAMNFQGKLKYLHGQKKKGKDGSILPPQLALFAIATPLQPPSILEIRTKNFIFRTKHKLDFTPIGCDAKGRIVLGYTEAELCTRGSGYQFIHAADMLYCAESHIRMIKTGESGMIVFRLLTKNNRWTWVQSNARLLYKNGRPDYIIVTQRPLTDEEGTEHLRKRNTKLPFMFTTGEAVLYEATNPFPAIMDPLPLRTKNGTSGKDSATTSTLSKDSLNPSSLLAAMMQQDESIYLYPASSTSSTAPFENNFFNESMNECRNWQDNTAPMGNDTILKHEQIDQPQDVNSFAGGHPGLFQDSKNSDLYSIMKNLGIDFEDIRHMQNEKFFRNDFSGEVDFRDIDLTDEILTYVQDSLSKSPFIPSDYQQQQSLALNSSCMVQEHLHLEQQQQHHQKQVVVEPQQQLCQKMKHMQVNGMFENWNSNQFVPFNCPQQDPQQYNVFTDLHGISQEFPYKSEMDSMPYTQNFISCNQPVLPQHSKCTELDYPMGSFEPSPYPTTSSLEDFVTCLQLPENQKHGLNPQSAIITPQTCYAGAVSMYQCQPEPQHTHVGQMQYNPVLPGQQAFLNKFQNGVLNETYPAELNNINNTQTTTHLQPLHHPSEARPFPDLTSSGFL
Method in brief: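 Endogenous factor activity is tracked through cis-promoter reporter units transfected into HepG2 cells. Transcript levels at 24 h are read by fluorescent RT-PCR and capillary electrophoresis, with activity in either direction scored relative to DMSO.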

[6] = ATG_AP_1_CIS: Attagene CIS-FACTORIAL HepG2 Assay for human Activator Protein 1 (AP-1) (AID 2282931); details: HepG2 Attagene cis-factorial AP-1 reporter mRNA; actives raise or lower the signal
Method in brief: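 HepG2 cells transiently transfected with cis-element-driven reporter transcription units, dosed for 24 hours. Reporter mRNA measured by RT-PCR, 6-FAM labelling, HpaI digestion and capillary electrophoresis. Bidirectional fitting against DMSO baseline.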

[7] = ATG_AP_2_CIS: Attagene CIS-FACTORIAL HepG2 Assay for human Activator Protein 2 (AP-2) (AID 2282932); details: HepG2 AP-2 cis-reporter, Attagene transcription factor profiling; actives raise or lower the signal
Method in brief: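 Read-out: fluorescent reporter mRNA via RT-PCR and capillary electrophoresis, 24 h post-dose in transiently transfected HepG2. Endogenous factors drive cis-promoter reporters; gain or loss of signal fitted bidirectionally against DMSO.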

[8] = ATG_BRE_CIS: Attagene CIS-FACTORIAL HepG2 Assay for human Bone Morphogenetic Protein (BMP) Response Element (BRE) (AID 2282933); details: HepG2 BMP response element reporter, Attagene transcription factor profiling; actives raise or lower the signal
Method in brief: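 HepG2 cells transiently transfected with multiplexed cis-element reporter units were dosed with chemical for 24 h. Reporter mRNA was measured by RT-PCR with fluorescent labelling, HpaI digestion and capillary electrophoresis; bidirectional fitting relative to DMSO.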

[9] = target: Retinoic acid receptor alpha (Homo sapiens) (UniProt P10276); test: ATG_DR5_RAR_CIS: Attagene CIS-FACTORIAL HepG2 Assay for human Retinoic Acid Receptor Alpha (RARE), DR5 submotif (AID 2282934); details: HepG2 Attagene cis-factorial RARE DR5 reporter, mRNA; actives raise or lower the signal
Retinoic acid receptor alpha (Homo sapiens), sequence (P10276 whole entry, looked up): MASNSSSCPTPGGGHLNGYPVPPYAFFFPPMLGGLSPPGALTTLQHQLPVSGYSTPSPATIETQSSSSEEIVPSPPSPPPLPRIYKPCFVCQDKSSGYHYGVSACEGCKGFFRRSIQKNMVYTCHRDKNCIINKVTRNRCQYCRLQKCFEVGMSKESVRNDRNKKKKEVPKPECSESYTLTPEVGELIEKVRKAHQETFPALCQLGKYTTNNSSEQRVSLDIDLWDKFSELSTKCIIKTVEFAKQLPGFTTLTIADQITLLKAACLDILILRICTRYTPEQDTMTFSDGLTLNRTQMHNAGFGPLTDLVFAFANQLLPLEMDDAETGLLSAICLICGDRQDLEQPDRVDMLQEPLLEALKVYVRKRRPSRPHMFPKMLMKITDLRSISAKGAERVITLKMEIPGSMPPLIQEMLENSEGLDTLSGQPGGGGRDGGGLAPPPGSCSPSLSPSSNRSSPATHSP
Method in brief: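 After 24 h of chemical exposure, transiently transfected HepG2 cells were lysed for total RNA; the DR5-regulated reporter transcript was quantified via RT-PCR and capillary electrophoresis, with activity fitted bidirectionally against DMSO.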

[10] = target: Transcription factor E2F1 (Homo sapiens) (UniProt Q01094); test: ATG_E2F_CIS: Attagene CIS-FACTORIAL HepG2 Assay for human E2F Transcription Factor 1 (AID 2282935); details: HepG2 Attagene cis-reporter, E2F reporter RNA transcripts; actives raise or lower the signal
Transcription factor E2F1 (Homo sapiens), sequence (Q01094 whole entry, looked up): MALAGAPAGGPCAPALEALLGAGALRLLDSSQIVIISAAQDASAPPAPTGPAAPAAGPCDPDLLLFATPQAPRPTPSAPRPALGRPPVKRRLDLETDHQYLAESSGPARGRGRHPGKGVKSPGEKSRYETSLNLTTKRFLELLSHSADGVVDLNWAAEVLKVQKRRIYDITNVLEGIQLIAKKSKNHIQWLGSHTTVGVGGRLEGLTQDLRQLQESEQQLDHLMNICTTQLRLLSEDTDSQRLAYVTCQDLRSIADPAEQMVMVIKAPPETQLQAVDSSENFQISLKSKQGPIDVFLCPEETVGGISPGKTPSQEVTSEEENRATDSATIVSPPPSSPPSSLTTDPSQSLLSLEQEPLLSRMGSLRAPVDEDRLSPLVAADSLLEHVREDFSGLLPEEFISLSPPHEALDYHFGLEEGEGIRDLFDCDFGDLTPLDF
Method in brief: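 Transient MRTU transfection of HepG2; 24 h compound exposure; RNA → oligo(dT) RT → PCR → FAM label → HpaI cut → CE fluorescence. Gain/loss of signal fit against DMSO.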

[11] = ATG_EGR_CIS: Attagene CIS-FACTORIAL HepG2 Assay for human Early Growth Response 1 (EGR1) (AID 2282938); details: HepG2 Attagene CIS-FACTORIAL EGR reporter mRNA; actives raise or lower the signal
Method in brief: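 HepG2 cells transiently transfected with cis-element-driven multiplexed reporter units, dosed for 24 h. EGR1-element reporter mRNA quantified by RT-PCR, 6-FAM labelling, HpaI digestion and capillary electrophoresis; bidirectional fit versus DMSO.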

[12] = ATG_M_19_CIS: Attagene CIS-FACTORIAL HepG2 Assay for M19 Transcription Factor (Internal Marker) (AID 2282939); details: HepG2 Attagene CIS-FACTORIAL M19 internal marker reporter; actives raise or lower the signal
Method in brief: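 HepG2 cells transiently transfected with cis-regulated multiple reporter transcription units were dosed for 24 h; reporter mRNA was quantified by RT-PCR, 6-FAM primer-extension labelling, HpaI digestion and capillary electrophoresis, with bidirectional fitting against DMSO baseline.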

[13] = ATG_Ets_CIS: Attagene CIS-FACTORIAL HepG2 Assay for human Erythroblast Transformation Specific (ETS) (AID 2282941); details: HepG2 ETS cis-reporter transcription, actives raise or lower the signal
Method in brief: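 Cis-regulated reporter mRNA induction in HepG2 (transient transfection), 24 h exposure, RT-PCR plus capillary electrophoresis detection; DMSO serves as negative control and baseline.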

[14] = target: Hepatocyte nuclear factor 3-beta (Homo sapiens) (UniProt Q9Y261); test: ATG_FoxA2_CIS: Attagene CIS-FACTORIAL HepG2 Assay for human Forkhead box A2 (FOXA2) (AID 2282942); details: HepG2 cis-reporter transcription factor activity, 24 h; actives raise or lower the signal
Hepatocyte nuclear factor 3-beta (Homo sapiens), sequence (Q9Y261 whole entry, looked up): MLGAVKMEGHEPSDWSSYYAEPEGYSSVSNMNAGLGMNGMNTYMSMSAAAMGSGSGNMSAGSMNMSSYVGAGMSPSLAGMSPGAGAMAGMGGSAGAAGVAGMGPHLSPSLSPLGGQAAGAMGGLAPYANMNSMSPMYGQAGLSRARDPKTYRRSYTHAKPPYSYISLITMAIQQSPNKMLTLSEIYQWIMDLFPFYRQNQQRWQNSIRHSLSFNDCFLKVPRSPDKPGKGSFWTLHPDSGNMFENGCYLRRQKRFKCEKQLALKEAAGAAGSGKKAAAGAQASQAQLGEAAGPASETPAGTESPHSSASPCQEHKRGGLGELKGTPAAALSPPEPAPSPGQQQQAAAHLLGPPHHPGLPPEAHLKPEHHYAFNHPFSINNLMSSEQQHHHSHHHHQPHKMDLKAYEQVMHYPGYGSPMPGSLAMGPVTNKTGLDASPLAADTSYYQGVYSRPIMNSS
Method in brief: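 HepG2 transiently transfected with a multiplexed cis-promoter reporter library read endogenous FOXA2 activity. After 24 h compound exposure, reporter mRNA was quantified by RT-PCR, HpaI digestion and capillary electrophoresis. Bidirectional fit against DMSO.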

[15] = ATG_FoxO_CIS: Attagene CIS-FACTORIAL HepG2 Assay for human Forkhead box O (FoxO) (AID 2282943); details: HepG2 Attagene cis-reporter, FoxO element, mRNA; actives raise or lower the signal
Method in brief: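 Transfected HepG2 reporter cells exposed to test chemical for 24 h; reporter RNA measured by reverse transcription, PCR and fluorescent capillary electrophoresis; curves fitted for increases and decreases against DMSO.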

[16] = ATG_GATA_CIS: Attagene CIS-FACTORIAL HepG2 Assay for human GATA Binding Protein (AID 2282944); details: HepG2 GATA cis-element reporter, Attagene multiplex mRNA; actives raise or lower the signal
Method in brief: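 HepG2 cells transiently transfected with multiplexed cis-element reporter units reflecting endogenous transcription factor activity; reporter mRNA measured after 24 h dosing by RT-PCR, 6-FAM labeling, HpaI digestion and capillary electrophoresis. Bidirectional fitting versus DMSO baseline.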

[17] = ATG_GLI_CIS: Attagene CIS-FACTORIAL HepG2 Assay for human Zinc Finger Protein GLI1 (AID 2282945); details: HepG2, Attagene cis-factorial reporter mRNA, GLI element; actives raise or lower the signal
Method in brief: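 Transiently transfected HepG2 cells report endogenous transcription factor activity via cis-element-driven reporter units. After 24 h compound exposure, reporter mRNA was measured by RT-PCR with capillary electrophoresis; bidirectional fitting against DMSO baseline.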

[18] = ATG_E_Box_CIS: Attagene CIS-FACTORIAL HepG2 Assay for human Enhancer Box (E-box) (AID 2282936); details: HepG2 E-box cis-reporter transcription, actives raise or lower the signal
Method in brief: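 Transiently transfected HepG2, endogenous TF-driven reporters, 24 h dosing. Readout: RT-PCR plus capillary electrophoresis of fluorescent reporter fragments. Gain or loss of signal fitted bidirectionally against DMSO baseline.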

[19] = ATG_M_61_CIS: Attagene CIS-FACTORIAL HepG2 Assay for M61 Transcription Factor (Internal Marker) (AID 2282937); details: HepG2 Attagene CIS-FACTORIAL M61 internal marker reporter; actives raise or lower the signal
Method in brief: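 HepG2 cells transiently transfected with multiplexed cis-promoter reporter units reporting endogenous transcription factor activity, measured 24 h after dosing. Reporter mRNA quantified by RT-PCR and capillary electrophoresis; bidirectional fit against DMSO baseline.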

[20] = ATG_ERE_CIS: Attagene CIS-FACTORIAL HepG2 Assay for Estrogen Response Element (ERE) (AID 2282940); details: HepG2 ERE cis-reporter, Attagene RNA transcript; actives raise or lower the signal
Method in brief: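 HepG2 cells transiently transfected with cis-promoter-driven multiplexed reporter transcription units report endogenous TF activity. After 24 h compound exposure, reporter mRNA is quantified by RT-PCR with capillary electrophoresis fluorescence; bidirectional fitting versus DMSO baseline.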

Measured: AC50

CCCCC(CC)COC(=O)c1ccc(O)cc1 (stereo not given)
not listed: [18] | [19] | [20]
inactive: all other assays above

COc1cccc(OC)c1O
not listed: [13] | [19] | [20]
inactive: all other assays above

O=C(Nc1ccc2c(O)c(N=Nc3ccc(N=Nc4ccc(S(=O)(=O)O)cc4)cc3)c(S(=O)(=O)O)cc2c1)c1ccccc1
active: [8] 66.8 µM
not listed: [10]
inactive: all other assays above

Cc1occc(=O)c1OC(=O)C(C)C
not listed: [19] | [20]
inactive: all other assays above

CCCC(O)C(O)CO (stereo not given)
active: [5] 0.16 µM
not listed: [19] | [20]
inactive: all other assays above

CS(=O)(=O)c1ccc(Cl)cc1
not listed: [18] | [20]
inactive: all other assays above

C[N+](C)(C)CCCCCC[N+](C)(C)C
not listed: [10] | [20]
inactive: all other assays above

From PubChem BioAssay (EPA / NIEHS)
